Test results as given in the supplement of paper PMC11732987, “Enantioselective OTUD7B fragment discovery through chemoproteomics screening and high-throughput optimisation” (Communications Chemistry, 2025).

Experiments:
Experiment in all cases: log2 ratio of Biotin-Ahx-Ub-VS probe labelling (fragment/DMSO); higher = less target engagement (more negative = stronger competition), active = hit call of the paper (q ≤ 0.05, log2 ratio ≤ -1)
Settings in all cases: compound concentration: 200 uM; treatment time: 3 h
[1] = target: T1, ALG13 (UniProt Q9NP73)
T1 sequence (whole entry): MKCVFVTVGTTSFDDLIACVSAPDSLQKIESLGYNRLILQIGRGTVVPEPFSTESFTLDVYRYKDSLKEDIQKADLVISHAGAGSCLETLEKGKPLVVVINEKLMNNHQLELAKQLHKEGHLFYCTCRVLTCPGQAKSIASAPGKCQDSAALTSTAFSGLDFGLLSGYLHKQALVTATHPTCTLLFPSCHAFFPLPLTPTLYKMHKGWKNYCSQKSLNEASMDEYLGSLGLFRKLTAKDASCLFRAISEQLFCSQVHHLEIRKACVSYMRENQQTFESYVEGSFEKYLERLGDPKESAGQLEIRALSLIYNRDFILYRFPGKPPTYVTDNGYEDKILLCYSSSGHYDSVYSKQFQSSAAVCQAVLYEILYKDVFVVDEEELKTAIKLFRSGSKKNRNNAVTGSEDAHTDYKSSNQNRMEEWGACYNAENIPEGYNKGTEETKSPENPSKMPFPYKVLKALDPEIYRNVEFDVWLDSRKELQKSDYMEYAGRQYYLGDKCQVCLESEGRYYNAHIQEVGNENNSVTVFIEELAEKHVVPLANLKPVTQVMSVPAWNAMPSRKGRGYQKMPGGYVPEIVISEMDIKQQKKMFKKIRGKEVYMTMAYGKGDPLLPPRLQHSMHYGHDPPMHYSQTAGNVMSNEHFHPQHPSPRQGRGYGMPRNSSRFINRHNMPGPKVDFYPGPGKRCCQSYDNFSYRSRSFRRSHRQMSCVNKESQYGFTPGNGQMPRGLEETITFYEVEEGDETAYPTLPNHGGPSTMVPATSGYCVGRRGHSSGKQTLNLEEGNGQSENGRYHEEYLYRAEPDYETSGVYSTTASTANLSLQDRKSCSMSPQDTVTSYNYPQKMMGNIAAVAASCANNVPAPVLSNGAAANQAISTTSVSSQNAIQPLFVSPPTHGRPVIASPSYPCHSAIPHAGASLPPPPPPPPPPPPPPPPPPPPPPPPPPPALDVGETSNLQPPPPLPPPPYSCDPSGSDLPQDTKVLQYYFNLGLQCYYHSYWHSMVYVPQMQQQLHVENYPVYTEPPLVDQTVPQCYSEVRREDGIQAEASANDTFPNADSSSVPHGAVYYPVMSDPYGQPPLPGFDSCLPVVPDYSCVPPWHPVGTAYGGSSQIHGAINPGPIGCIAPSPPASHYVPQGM
Procedure, shortened: (§1)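 Fragment (200 µM) or vehicle was incubated for 3 h with triplicate HEK293T lysate samples of 495 µg, which were then treated with Biotin-Ahx-Ub-VS at 0.5 µM final for 1 h. Labelled DUBs were enriched on NeutrAvidin, digested with LysC and trypsin, and analysed by diaPASEF LC-MS/MS. Values are average log2 fragment/vehicle ratios from an unpaired t-test on global-median-normalised Spectronaut label-free quantities, using proteins with ≥2 unique peptides.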

[2] = target: ATXN3 (UniProt P54252)
ATXN3, sequence (P54252 whole entry): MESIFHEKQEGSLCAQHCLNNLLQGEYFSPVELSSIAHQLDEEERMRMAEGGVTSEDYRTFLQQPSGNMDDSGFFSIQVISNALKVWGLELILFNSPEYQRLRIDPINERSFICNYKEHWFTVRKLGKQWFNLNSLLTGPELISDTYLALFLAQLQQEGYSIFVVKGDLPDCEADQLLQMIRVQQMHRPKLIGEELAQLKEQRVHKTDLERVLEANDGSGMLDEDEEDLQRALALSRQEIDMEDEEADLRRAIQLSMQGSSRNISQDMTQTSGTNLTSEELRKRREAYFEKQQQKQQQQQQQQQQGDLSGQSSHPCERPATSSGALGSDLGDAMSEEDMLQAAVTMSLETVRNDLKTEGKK
Procedure, shortened: as §1

[3] = target: T2, BAP1 (UniProt Q92560)
T2 sequence (whole entry): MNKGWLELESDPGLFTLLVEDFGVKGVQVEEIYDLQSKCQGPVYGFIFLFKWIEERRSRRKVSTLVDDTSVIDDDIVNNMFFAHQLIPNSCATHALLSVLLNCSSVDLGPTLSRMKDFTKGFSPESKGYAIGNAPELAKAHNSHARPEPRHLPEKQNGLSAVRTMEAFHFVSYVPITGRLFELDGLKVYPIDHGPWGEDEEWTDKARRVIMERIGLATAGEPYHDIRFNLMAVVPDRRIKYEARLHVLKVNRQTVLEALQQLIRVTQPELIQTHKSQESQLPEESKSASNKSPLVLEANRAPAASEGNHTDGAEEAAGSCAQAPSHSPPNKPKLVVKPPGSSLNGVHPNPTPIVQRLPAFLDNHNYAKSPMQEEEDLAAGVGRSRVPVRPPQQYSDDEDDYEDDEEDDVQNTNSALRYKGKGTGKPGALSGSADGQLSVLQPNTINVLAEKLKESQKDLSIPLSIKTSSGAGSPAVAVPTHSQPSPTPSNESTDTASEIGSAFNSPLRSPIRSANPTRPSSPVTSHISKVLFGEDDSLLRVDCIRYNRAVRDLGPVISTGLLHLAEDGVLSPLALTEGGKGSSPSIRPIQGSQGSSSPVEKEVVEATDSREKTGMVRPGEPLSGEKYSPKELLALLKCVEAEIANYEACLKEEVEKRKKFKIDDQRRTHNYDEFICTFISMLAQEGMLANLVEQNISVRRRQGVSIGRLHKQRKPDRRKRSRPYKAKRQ
Procedure, shortened: as §1

[4] = target: EIF3F (UniProt O00303)
EIF3F, sequence (O00303 whole entry): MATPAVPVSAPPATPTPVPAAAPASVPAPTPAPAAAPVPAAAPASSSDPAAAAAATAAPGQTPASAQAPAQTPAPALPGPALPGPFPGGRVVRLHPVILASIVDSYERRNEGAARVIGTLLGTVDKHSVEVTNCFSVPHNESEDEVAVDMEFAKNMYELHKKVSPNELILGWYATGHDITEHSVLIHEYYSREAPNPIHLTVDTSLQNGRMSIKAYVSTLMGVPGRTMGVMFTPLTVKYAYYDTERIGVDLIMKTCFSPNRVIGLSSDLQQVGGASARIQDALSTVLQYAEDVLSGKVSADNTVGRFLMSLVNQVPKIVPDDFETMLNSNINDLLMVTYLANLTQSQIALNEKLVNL
Procedure, shortened: as §1

[5] = target: EIF3H (UniProt O15372)
EIF3H, sequence (O15372 whole entry): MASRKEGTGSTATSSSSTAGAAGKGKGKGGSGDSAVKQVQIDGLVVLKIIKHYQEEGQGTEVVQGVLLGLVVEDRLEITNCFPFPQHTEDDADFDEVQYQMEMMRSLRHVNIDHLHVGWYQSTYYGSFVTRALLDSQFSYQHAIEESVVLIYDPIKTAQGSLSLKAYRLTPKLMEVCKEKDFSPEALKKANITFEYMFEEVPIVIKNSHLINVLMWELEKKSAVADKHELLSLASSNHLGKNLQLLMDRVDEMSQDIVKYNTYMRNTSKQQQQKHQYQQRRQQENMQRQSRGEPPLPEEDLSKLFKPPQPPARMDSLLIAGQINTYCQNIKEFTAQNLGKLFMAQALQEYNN
Procedure, shortened: as §1

[6] = target: T3, FAM105A (UniProt Q9NUU6)
T3 sequence (whole entry): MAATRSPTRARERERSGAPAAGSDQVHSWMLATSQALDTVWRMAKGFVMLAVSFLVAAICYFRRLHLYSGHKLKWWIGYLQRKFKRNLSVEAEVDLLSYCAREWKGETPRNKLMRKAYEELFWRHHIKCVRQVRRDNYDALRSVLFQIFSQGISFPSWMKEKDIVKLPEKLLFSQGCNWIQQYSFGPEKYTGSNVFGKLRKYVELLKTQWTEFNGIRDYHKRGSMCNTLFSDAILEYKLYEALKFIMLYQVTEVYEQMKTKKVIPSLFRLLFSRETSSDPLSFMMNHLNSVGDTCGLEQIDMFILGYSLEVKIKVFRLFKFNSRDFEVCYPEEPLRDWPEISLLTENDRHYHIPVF
Procedure, shortened: as §1

[7] = target: OTUB1 (UniProt Q96FW1)
OTUB1, sequence (Q96FW1 whole entry): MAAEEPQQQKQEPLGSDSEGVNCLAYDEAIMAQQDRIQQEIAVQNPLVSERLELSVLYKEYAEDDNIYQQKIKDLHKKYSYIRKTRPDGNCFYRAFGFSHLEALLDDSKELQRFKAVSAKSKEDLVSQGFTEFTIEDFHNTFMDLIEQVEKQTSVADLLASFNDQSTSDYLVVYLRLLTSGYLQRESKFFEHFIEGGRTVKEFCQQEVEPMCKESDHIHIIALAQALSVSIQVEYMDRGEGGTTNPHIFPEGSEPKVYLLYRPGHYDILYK
Procedure, shortened: as §1

[8] = target: T4, OTUD4 (UniProt Q01804)
T4 sequence (whole entry): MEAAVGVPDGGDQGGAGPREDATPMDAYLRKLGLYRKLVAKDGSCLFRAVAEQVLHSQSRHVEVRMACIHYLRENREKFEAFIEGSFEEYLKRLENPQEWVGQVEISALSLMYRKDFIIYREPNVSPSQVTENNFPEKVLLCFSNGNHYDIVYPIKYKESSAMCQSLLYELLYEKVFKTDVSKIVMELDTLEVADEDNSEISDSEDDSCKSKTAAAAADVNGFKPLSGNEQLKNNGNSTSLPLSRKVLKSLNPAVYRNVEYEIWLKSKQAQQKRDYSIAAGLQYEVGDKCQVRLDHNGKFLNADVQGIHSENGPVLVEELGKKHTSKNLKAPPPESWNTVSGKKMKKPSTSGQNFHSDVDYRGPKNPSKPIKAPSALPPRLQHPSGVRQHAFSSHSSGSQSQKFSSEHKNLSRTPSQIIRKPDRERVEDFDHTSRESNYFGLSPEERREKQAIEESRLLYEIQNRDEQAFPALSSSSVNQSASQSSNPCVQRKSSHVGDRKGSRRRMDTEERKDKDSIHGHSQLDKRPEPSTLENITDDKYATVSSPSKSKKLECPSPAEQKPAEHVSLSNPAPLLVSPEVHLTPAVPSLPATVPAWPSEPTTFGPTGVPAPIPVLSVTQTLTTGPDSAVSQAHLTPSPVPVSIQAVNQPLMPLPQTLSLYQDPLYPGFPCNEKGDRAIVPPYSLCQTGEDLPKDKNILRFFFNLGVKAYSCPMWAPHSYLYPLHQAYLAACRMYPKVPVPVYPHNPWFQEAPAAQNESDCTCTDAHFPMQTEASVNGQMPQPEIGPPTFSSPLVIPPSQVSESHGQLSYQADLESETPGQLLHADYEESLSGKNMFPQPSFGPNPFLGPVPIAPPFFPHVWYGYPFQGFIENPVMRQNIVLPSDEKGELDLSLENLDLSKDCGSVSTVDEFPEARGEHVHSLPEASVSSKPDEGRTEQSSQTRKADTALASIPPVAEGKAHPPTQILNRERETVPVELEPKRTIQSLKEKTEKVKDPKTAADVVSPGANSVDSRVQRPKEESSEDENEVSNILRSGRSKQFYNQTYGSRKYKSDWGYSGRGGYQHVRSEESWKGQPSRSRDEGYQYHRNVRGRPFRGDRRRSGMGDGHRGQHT
Procedure, shortened: as §1

[9] = target: T5, OTUD5 (UniProt Q96G74)
T5 sequence (whole entry): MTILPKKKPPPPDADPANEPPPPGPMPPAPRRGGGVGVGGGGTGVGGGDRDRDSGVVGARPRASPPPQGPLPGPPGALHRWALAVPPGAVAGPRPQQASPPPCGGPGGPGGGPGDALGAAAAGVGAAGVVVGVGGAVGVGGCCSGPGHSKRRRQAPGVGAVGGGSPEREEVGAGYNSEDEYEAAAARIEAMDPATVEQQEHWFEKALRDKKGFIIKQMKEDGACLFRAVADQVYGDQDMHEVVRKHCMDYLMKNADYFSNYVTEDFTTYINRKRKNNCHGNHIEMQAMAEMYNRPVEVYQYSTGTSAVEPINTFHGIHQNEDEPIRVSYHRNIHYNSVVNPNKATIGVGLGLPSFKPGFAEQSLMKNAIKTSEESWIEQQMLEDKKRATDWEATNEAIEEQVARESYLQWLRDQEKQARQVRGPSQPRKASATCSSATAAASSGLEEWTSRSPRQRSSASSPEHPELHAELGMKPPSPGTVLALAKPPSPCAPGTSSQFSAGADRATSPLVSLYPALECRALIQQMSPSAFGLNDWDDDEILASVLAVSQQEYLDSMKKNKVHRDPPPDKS
Procedure, shortened: as §1

Measured: log2 ratio of Biotin-Ahx-Ub-VS probe labelling

CN(Cc1nc2ccccc2[nH]1)C(=O)CCl.Cl
inactive: [1] 0.0974 | [2] -0.483 | [3] -0.482 | [4] -0.447 | [5] 0.225 | [6] -0.213 | [7] -0.189 | [8] 0.0195 | [9] -0.483
